# Cruzain noTriton: inhibitors of Trypanosoma cruzi cruzain without detergent | AID 1476 | actives 2.3% (n = 200,000) | P25779 | purified cruzain, Z-FR-AMC fluorescence, no detergent | Potency, µM, actives largely listed as inhibitors; note: nearly all actives have a fitted effect of over 40% in size
# Target sequence (P25779 123-467 limits assumed): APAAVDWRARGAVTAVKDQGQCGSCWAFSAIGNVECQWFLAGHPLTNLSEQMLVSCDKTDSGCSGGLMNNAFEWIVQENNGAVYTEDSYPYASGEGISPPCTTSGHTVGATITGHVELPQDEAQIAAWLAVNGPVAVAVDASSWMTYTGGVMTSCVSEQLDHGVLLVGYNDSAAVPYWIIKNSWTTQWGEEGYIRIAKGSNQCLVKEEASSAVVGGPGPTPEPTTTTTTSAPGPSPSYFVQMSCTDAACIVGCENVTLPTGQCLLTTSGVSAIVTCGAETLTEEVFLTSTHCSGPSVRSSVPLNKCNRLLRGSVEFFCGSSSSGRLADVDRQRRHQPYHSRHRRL
#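 Purified cruzain at 1.5 nM, pre-incubated 15 min with compound at room temperature in 100 mM sodium acetate pH 5.5, 5 mM DTT, 0.00005% Triton X-100. Reaction started with 2 uM Z-FR-AMC; AMC fluorescence increase over 60 s gives rate.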
# Cruzain Triton: inhibitors of Trypanosoma cruzi cruzain with detergent; purified cruzain, Z-FR-AMC fluorescence, 0.01% Triton; Potency, µM, hits mostly inhibitors; actives 0.43% (n = 200,000); note: nearly all actives have a fitted effect of over 40% in size
#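 Sodium acetate buffer (100 mM, pH 5.5) containing 5 mM DTT and 0.01% Triton X-100 hosted 1.5 nM cruzain and test compound for 15 min at room temperature. Cleavage of 2 uM Z-FR-AMC was then tracked by fluorescence.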
# Numbers stand for hits; i = inactive; ? = inconclusive. Most compounds without a hit are left out; they make up all but 2.6% or so of the library. Calls come from the whole dose curve; as a rule, active = well fitted curve in the direction sought with a large enough effect; inconclusive = small, poorly fitted or top-dose-only effect, or another doubt; inactive = no such curve, though single readings can be large; an effect the other way counts as inactive or inconclusive.
SMILES,Cruzain noTriton,Cruzain Triton
CC(C)C[C@H](N)c1nnc(SCc2ccc(Cl)cc2Cl)o1,i,i
CCc1ccccc1NS(=O)(=O)c1ccc2c(c1)CC(=O)N2,i,i
COc1cc(C2C(C#N)=C(N)Oc3c2ccc2ccccc32)ccc1OCC(=O)Nc1cccc(C)c1 (stereo unspecified),7.9µM,i
Cc1csc(NC(=O)CCn2c(=O)oc3ccccc32)n1,i,i
COCCNC(=O)CCn1c(=O)oc2ccccc21,i,i
Cc1cc(=O)oc2c(CN3CCN(C)CC3)c(O)c(Cl)cc12,?,i
CCc1ccccc1NC(=O)Cc1ccc(-n2c(C)nc3cccnc32)cc1,i,i
CS(=O)(=O)N1CCN(c2ccccc2NC(=O)c2ccc3ccccc3c2)CC1,20µM,i
C=C1C2CC[C@@]3(C)C(c4ccoc4)OC(=O)C[C@@]13OC1CC(O)C(C)(C)C(CC(=O)OC)[C@@]12C (stereo partly specified),i,i
O=C(c1noc2c1CCCCC2)N1CCN(c2ccc(Cl)cc2)CC1,i,i
Fc1ccc(Nc2nc(-c3ccoc3)nc3ccccc23)cc1,25µM,i
Cc1c(C(=O)NC(Cc2ccccc2)c2nc3ccccc3[nH]2)cccc1[N+](=O)[O-] (stereo unspecified),i,?
COCCN1CN=C(Nc2nc3ccccc3s2)NC1,15.8µM,?
COc1ccc(-c2cc3nc(-c4ccccc4)cc(N4CCC5(CC4)OCCO5)n3n2)cc1,?,22µM
c1ccc(Cn2nnc3c(Nc4ccc5c(c4)OCO5)nc(C4CC4)nc32)cc1,15.8µM,i
Cn1nnnc1SCc1nnc(-c2ccc(F)cc2)o1,i,i
O=[N+]([O-])c1ccc(/C=C/c2ccc3cccc([N+](=O)[O-])c3n2)cc1,13µM,i
CC(=O)c1ccc(S(=O)(=O)N(Cc2cc3cc4c(cc3[nH]c2=O)OCCO4)CC2CCCO2)cc1 (stereo unspecified),i,i
CC1CCCC(C)N1C(=O)CSc1nc2ncnc(N)c2[nH]1 (stereo unspecified),i,i
COC(=O)Cn1c(=NC(=O)c2ccc(S(=O)(=O)N3CCc4ccccc4C3)cc2)sc2cc(OC)ccc21,6.31µM,i
Cc1cc(Cl)c(OCCCN(C)C)c(Br)c1,5µM,i
C/C(CC(=O)Nc1ccc(Cl)cc1Cl)=N\NC(N)=S,7.94µM,10µM
O=C(CCCc1nc(-c2ccccc2)no1)Nc1cc(C(F)(F)F)cc(C(F)(F)F)c1,i,i
COc1ccc(C2CC(=O)N(Cc3cccc(F)c3)c3ccccc3S2)cc1 (stereo unspecified),i,i
Cc1cc(NC(=O)CSc2nc3ccccc3n2CC(=O)N2CC(C)CC(C)C2)no1 (stereo unspecified),i,i
SMILES,Cruzain noTriton,Cruzain Triton
Brc1cccc(-c2nnc(SCc3nc4ccccc4[nH]3)o2)c1,13µM,14µM
O=C(CSc1nc2cc(S(=O)(=O)N3CCOCC3)ccc2o1)NC1CCCc2ccccc21 (stereo unspecified),25µM,i
O=C(CSCc1ccc(Cl)cc1)NCC1CCCO1 (stereo unspecified),i,i
CCc1cc2c(N=Nc3c(O)[nH]c4ccccc34)ncnc2s1,i,i
COc1ccc(-c2onc3ccc(Br)cc23)cc1,i,i
CCCCOc1ccc(S(=O)(=O)Nc2ccc(-c3ccc(N4CCCCCC4)nn3)cc2)cc1,i,i
O=C(NC(Cc1c[nH]c2ccccc12)c1nnc2n1CCCCC2)c1cccs1 (stereo unspecified),i,i
C=CCOC(=O)C1=C(C)NC(SCC(=O)Nc2ccc(C)c(Cl)c2)=C(C#N)C1c1ccco1 (stereo unspecified),10µM,i
O=C(NCc1ccccc1Cl)c1cnn2cccnc12,i,i
Cc1cc(Br)ccc1NC(=O)C(NS(=O)(=O)c1cccs1)c1ccccc1 (stereo unspecified),?,i
OC1CN=C2C=CC=CN2C1 (stereo unspecified),i,i
Cc1ccc(CCN2C(=O)CCC2(C)C(=O)NC2CCCC2)cc1 (stereo unspecified),i,i
COc1ccc(CCN2C(=O)C(Oc3ccccc3)C2c2ccc3c(c2)OCO3)cc1 (stereo unspecified),i,i
COCCOC(=O)C1=C(C)NC(SCC(=O)NC(C)(C)C)=C(C#N)C1c1ccco1 (stereo unspecified),i,i
CC(C)CNC(=O)COC(=O)c1ccc([N+](=O)[O-])cc1Cl,i,i
Cc1c(C)n(Cc2ccccc2)c2ccc(C(=O)NCCc3ccccc3Cl)cc12,25µM,i
COc1cc(OC)c(C(=O)CCCCN2CCC3(CC2)NC(=O)NC3=O)cc1NS(=O)(=O)c1ccc(C(F)(F)F)cc1,i,i
Cc1cccc(C(=O)Nc2ccc(C(=O)/C=C/c3cccnc3)cc2)c1,?,i
CC(C)n1c(=N)c(C(=O)NCc2ccccc2)cc2c(=O)n3ccccc3nc21,i,i
COc1ccc(-c2ccc(C#N)c(SCC(=O)Nc3sc4c(c3C#N)CCC4)n2)cc1,13µM,i
CC(C)Oc1ccc(C(=O)N2CCC(c3nc4ccccc4o3)CC2)cc1,i,i
CCOC(=O)c1cc2c(=O)n3ccccc3nc2n(Cc2ccco2)c1=NC(=O)c1cccc(C)c1,i,i
CCCOc1ccc(C(=O)Nc2sc3c(c2C(=O)OCC)CCCCC3)cc1,i,i
CCCCOc1ccccc1NC(=O)CC1Nc2ccccc2NC1=O (stereo unspecified),25µM,i

# Screens (PubChem)
